LmPK inhibitor – blocks Leishmania mexicana pyruvate kinase activity; Potency, µM (series often up to 57.5 µM), for inactives: at the highest dose activity change, negative = inhibition, usual class: inhibitors; purified LmPK, Kinase-Glo ATP luminescence, 1 h; 290,000 compounds, 0.37% hits; AID 1721; Q27686; also: potency is read from the fitted curve at half-maximal effect; % is scaled to controls: 0 for no effect and ±100 for the full control effect
Target sequence (Q27686 whole entry, looked up): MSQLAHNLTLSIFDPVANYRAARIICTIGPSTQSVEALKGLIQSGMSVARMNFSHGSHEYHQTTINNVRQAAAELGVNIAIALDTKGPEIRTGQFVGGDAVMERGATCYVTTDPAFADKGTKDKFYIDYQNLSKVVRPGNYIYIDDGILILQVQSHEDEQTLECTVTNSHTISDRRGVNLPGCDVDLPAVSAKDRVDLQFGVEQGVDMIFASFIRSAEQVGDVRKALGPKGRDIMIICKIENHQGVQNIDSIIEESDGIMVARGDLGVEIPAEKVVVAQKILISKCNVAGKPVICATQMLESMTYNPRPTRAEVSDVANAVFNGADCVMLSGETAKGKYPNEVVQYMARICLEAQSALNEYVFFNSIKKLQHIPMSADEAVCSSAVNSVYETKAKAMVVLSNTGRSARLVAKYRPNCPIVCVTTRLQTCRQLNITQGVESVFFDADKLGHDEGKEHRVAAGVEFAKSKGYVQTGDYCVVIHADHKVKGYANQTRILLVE
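0.1 nM LmPK, 0.5 mM PEP, 0.1 mM ADP; 50 mM imidazole pH 7.2, 7 mM MgCl2, 50 mM KCl; 1 h RT. Kinase-Glo luminescence readout, normalized to no-enzyme (full inhibition) and uninhibited wells.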
CHX counter – affects cycloheximide protein synthesis inhibition readout, counter-screen. max response, %. 300,000 compounds, 12% hits. cell reporter, cycloheximide protein synthesis inhibition counterscreen; in the data active = max response mostly above about 13%, no sharp cut-off; inactive = mostly below about 14%; also: read at 38.3 µM for the half of the compounds with a filed dose; 0% is about no effect
Tb PYK inh – inhibitors of Trypanosoma brucei pyruvate kinase; TbPYK enzyme, Kinase-Glo Plus ATP luminescence, 45 min; Potency, µM (highest dose often 76.8 µM), for inactives: top-dose activity, negative = inhibition, most hits filed as inhibitors; 410,000 compounds, 0.12% hits; also: potency is read from the fitted curve at half-maximal effect; % is scaled to controls: 0 for no effect and ±100 for the full control effect; nearly all actives have a fitted effect of over 50% in size
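Luminescence from Kinase-Glo Plus, added after a 45-minute room-temperature reaction, served as the end-point read-out. The enzyme and substrate were preincubated with compound before ADP (130 uM final) initiated turnover. Concentration-effect curves came from normalized qHTS data.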
RE007 growth inh – less growth of the S. pombe RE007 Vpr strain | S. pombe RE007 Vpr strain, BacTiter-Glo ATP luminescence, 24 h | Potency, µM (titrated, usually from 92.2 µM), without a hit: at the top dose activity change, negative = less growth, hits mostly inhibitors | 360,000 compounds, 0.21% hits | AID 651644; active = well fitted falling curve with a large enough effect; inconclusive = small, poorly fitted or top-dose-only effect; inactive = no such curve, though single readings can be large or run the other way; also: potency is read from the fitted curve at half-maximal effect; % is scaled to controls: 0 for no effect and ±100 for the full control effect; nearly all actives have a fitted effect of over 50% in size
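Fission yeast strain RE007, carrying one chromosomally integrated HIV-1 vpr copy, was seeded at OD 0.01 in PMG+AL medium with 23 nL pinned compound. After 24 h at 30 °C and 99% humidity, viability was read by BacTiter-Glo luminescence.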
FBPA Giardia inh – inhibitors of Giardia lamblia fructose-1,6-bisphosphate aldolase | Potency, µM (highest dose often 59.6 µM), for the others: at the top dose activity, negative = inhibition, usual class: inhibitors | 290,000 compounds, 0.71% hits | purified Giardia FBPA | A8B2U2; also: potency is read from the fitted curve at half-maximal effect; % is scaled to controls: 0 for no effect and ±100 for the full control effect; nearly all actives have a fitted effect of over 55% in size
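Giardia FBPA (40 nM reagent) was preincubated 10 min at RT with compound (up to 57.5 uM final), then substrate plus GAPDH/TPI/NAD/arsenate coupling system with diaphorase/resazurin was added; resorufin fluorescence (525/598 nm) was read after 20 min.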
Shiga inhibitor – blocks Shiga toxin action in Vero cells | Vero cells, Shiga toxin protein synthesis inhibition reporter | inhibition, % at 38.7 µM | 290,000 compounds, 9.2% hits; in the data active = inhibition mostly above about 28%, no sharp cut-off; inactive = mostly below about 43%; also: 0% is about no effect
* marks the source's active call; other numbers are inactive results; ? = inconclusive; nt = not tested or not shown. Shown is part of a subset that was picked to be rich in hits. Unless noted, calls follow the shape of the dose curve; as a rule, active = well fitted curve in the direction sought with a large enough effect; inconclusive = small, poorly fitted or top-dose-only effect, or another doubt; inactive = no such curve, though single readings can be large; an effect the other way counts as inactive or inconclusive.

SMILES	LmPK inhibitor	CHX counter	Tb PYK inh	RE007 growth inh	FBPA Giardia inh	Shiga inhibitor
Cc1cc(=O)[nH]c(N/N=C/c2c[nH]c3ccccc23)n1	-4%	29*	-4%	-7%	?	27
COc1cc(/C=C/C(=O)Nc2ccc3nc4n(c(=O)c3c2)CCCC4)cc(OC)c1OC	0%	-4	-3%	-5%	3%	-13
O=C(CCS(=O)(=O)c1cccs1)N1CCN(c2ccc(F)cc2)CC1	3%	41*	-12%	-11%	3%	79*
CCc1ccc(C2NC(=O)c3[nH]nc(-c4cccc(OC)c4)c32)cc1 (stereo not given)	nt	nt	-2%	nt	nt	nt
COc1ccc(-c2nc3cnc(N(C)C)nc3n(CCc3ccccc3)c2=O)cc1	nt	nt	-3%	nt	1%	nt
CN(Cc1nccn1C)C(=O)c1ccc2nc(Cc3ccccc3F)oc2c1	-4%	55*	-12%	-1%	nt	69*
COc1ccc(Cl)cc1S(=O)(=O)Nc1cccc(-c2ccc(N3CCCC3)nn2)c1	nt	nt	1%	nt	nt	nt
CC(=O)c1ccc(NC(=O)c2sc(-n3nc(C)c(Cc4ccccc4)c3C)nc2C)cc1	nt	nt	-1%	nt	nt	nt
Cc1ccc(NC(=O)c2ccc3c(c2)nnn3C)cc1	1%	13	-13%	3%	0%	35*
N#Cc1ccc(C(=O)NC2CCCCCCC2)cc1	0%	22*	-3%	-1%	3%	83*
CCOCCCNC(=O)c1c(NC(=O)c2cc(=O)c3cc(C)c(C)cc3o2)sc2c1CCC2	nt	nt	-3%	nt	nt	nt
CCCCN(C)C/C(O)=C(\C#N)c1nc(-c2ccccc2)cs1	4%	12	0%	-6%	-24%	33*
COc1ccc(N=c2oc3ccc(OC)cc3cc2-c2nc3ccccc3[nH]2)cc1	4%	28*	5%	-17%	10%	162*
COc1ccc(C2=NOC(C(=O)N3CCOCC3)C2)cc1OC (stereo not given)	-2%	18*	2%	15%	3%	50*
CSc1nc(-c2ccc(N(C)C)cc2)c(C#N)c(=O)n1C	1%	25*	-1%	-9%	1%	42*
Cc1ccc(Nc2nc(N)c([N+](=O)[O-])c(N3CCOCC3)n2)cc1	0%	12	-16%	21%	-5%	1
CC1CCC2(CC1)NC(=S)N(c1ccccc1)N2 (stereo not given)	20%	24	-22%	170%	1%	41
CC(C)OC(=O)CC(=O)CSc1nc2c(cc1C#N)CCCC2	-5%	37*	1%	-8%	1%	82*
COc1cc(NC(=O)c2noc3c2CCc2ccccc2-3)cc(OC)c1OC	nt	nt	2%	nt	nt	nt
COC1C[C@@H](O[C@@H]2C(C)C(=O)OC(C)C(C)[C@H](OC(C)=O)C(C)C(=O)[C@@]3(CO3)CC(C)C(OC3OC(C)CC(N(C)C)[C@H]3OC(C)=O)C2C)OC(C)[C@@H]1OC(C)=O (stereo not given in full)	nt	nt	nt	nt	4%	nt
COc1cccc(C(=O)Nc2ccccc2-c2nnc(-c3ccc(C(C)(C)C)cc3)o2)c1	nt	nt	-1%	nt	nt	nt
CCN(C(=O)c1cc2c(=O)n3ccccc3nc2n1C)C1CCCCC1	3%	37*	0%	-6%	nt	61*
Cc1cc(C)c(NC(=O)NC(=O)c2cccc(F)c2)c(C)n1	-2%	15*	7%	-1%	4%	37
O=C(CCCC[C@@H]1SC[C@H]2NC(=O)N[C@H]12)Nc1ccc(C(=O)O)cc1	nt	4	nt	nt	11%	-3
CC(C)(C)C(=O)[C@H]1[C@H](c2ccccc2)[C@@]2(N=C(c3ccccc3)OC2=O)C2c3ccccc3C=NN21 (stereo not given in full)	-1%	40*	-4%	0%	-1%	26
SMILES	LmPK inhibitor	CHX counter	Tb PYK inh	RE007 growth inh	FBPA Giardia inh	Shiga inhibitor
O=c1[nH]nc(SCCS(=O)(=O)c2ccc(F)cc2)n1-c1ccccc1	4%	12*	3%	?	0%	-11
CC(=O)Nc1ccc(NC(=O)/C=C/c2cccc(C(F)(F)F)c2)cc1	2%	7	3%	0%	1%	10
Cc1cc(C)cc(NC(=O)N2CCc3ccccc3C2)c1	1%	36*	-6%	-8%	-9%	75*
O=C(COc1ccc(Cl)cc1Cl)NC(=S)Nc1ccc(CN2CCOCC2)cc1	3%	1	-8%	-27%	-24%	7
CC(=O)Nc1ccc(NC(=O)CSc2ccc(-c3ccc4c(c3)OCO4)nn2)cc1	-7%	18	-16%	51%	6%	21
CCn1ncc(Cl)c1C(=O)Nc1ccncc1	-2%	8	-2%	-6%	-1%	23
Nc1nc(SCc2ccccc2)cc(SCc2ccccc2)n1	nt	nt	1%	5%	nt	nt
COc1ccccc1NC(=O)Cn1c(=O)n(-c2cccc(C)c2)c(=O)c2c1c1cc(C)ccc1n2C	nt	nt	3%	nt	nt	nt
CCOc1ccc(NC(=O)N2CCC(N3CCCCC3)CC2)cc1	nt	nt	-7%	nt	nt	nt

Bioassay records (PubChem)
